An excerpt weighted towards active compounds, which were near 3.5% of everything screened.
GPR151 activ: activators of human GPR151, primary screen, cell-based, PathHunter beta-arrestin, luminescence; G-protein coupled receptor 151 (Homo sapiens), Q8TDV0; activation, % at 11.2 µM; PathHunter beta-arrestin GPR151 cells; 650,000 compounds, 1% hits; in the data active means activation above about 4.9%
MITF inh: MITF inhibitors, primary screen, biochemical, AlphaScreen, human | Microphthalmia-associated transcription factor (Homo sapiens), O75030 | inhibition, % at 2.6 µM | AlphaScreen MITF homodimerization, bead proximity signal | 650,000 compounds, 0.91% hits; in the data active means inhibition above about 50%
TEAD-YAP inh: TEAD-YAP interaction inhibition, primary screen, TEAD-YAP interaction inhibitor project, luminescence, HEK-TIYL cells; inhibition, % at 9.12 µM; 640,000 compounds, 1.4% hits; TEAD-Gal4/YAP UAS-luciferase luminescence; AID 1259422, 2018; in the data active means inhibition above about 32%
FBW7 activator: FBW7 E3 ligase activators, primary screen, biochemical, AlphaScreen, human; F-box/WD repeat-containing protein 7 (Homo sapiens), Q969H0; AlphaScreen FBW7–phospho-cyclin E peptide binding, activator screen; normalized activity (activation), % at 26.1 µM; 650,000 compounds, 0.13% hits; AID 1259310, 2017; in the data active means normalized activity above about 1.9%;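 further: purified mutant Fbw7 with reduced substrate affinity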
Target sequence (Q969H0 whole entry, looked up): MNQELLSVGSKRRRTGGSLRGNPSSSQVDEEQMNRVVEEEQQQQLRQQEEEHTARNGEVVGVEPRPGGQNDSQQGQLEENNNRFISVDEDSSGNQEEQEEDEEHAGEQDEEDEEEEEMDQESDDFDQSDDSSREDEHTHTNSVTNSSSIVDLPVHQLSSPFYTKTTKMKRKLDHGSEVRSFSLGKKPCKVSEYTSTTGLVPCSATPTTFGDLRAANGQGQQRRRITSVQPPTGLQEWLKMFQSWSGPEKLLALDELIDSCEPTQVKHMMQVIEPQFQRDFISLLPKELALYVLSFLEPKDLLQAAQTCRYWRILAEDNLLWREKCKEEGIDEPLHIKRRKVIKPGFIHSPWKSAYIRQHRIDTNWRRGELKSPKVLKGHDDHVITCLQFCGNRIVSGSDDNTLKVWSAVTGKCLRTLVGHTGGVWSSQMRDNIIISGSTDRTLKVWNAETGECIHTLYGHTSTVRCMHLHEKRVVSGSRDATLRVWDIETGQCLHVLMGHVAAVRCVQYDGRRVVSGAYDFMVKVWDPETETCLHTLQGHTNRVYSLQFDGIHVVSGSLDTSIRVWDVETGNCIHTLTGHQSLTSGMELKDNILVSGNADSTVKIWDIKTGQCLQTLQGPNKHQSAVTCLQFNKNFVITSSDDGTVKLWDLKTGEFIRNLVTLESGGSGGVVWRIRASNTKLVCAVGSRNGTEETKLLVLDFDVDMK
MITF inh conf: MITF inhibitors, retest of hits, confirmation, biochemical, AlphaScreen, triplicate; shares compounds with MITF inh; AlphaScreen MITF homodimerization, biotin/His-MITF beads; inhibition, % at 2.6 µM; 4,700 compounds, 16% hits;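 active means inhibition above a cutoff derived from the DMSO control wells, cut at about 28% in these data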;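 further: inhibitors lower the bead chemiluminescence by keeping MITF from dimerizing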
AlphaScreen DR: AlphaScreen optical interference compounds, dose response, counter-screen, biochemical, HTS; AlphaScreen optical interference counterscreen, cell-free; 480 compounds, 6% hits; AID 1259373, 2018; shares compounds with MITF inh; IC50, µM; call rule not given here
AS interf ctr: AlphaScreen optical interference compounds, counter-screen for MITF inhibitor project, biochemical, triplicate; LysRS AlphaScreen counterscreen, signal interference; AID 1259376, 2018; 4,700 compounds, 7.6% hits; shares compounds with MITF inh; inhibition, % at 2.6 µM;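 active means inhibition above a cutoff derived from the DMSO control wells, cut at about 30% in these data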
A number is an active result; i = inactive; nt = not tested or not shown.

SMILES | GPR151 activ | MITF inh | TEAD-YAP inh | FBW7 activator | MITF inh conf | AS interf ctr | others
COc1cccc(CN2CCN(Cc3cccc(OC)c3)C(CCO)C2)c1 (stereo not given) | i | i | i | i | nt | nt
COc1ccc(Cl)cc1N(CC(=O)N1CCC(C)CC1)S(=O)(=O)c1ccccc1 | i | i | i | i | nt | nt
Cc1cc(C)nc(NS(=O)(=O)c2ccc(Nc3ncnc(N)c3[N+](=O)[O-])cc2)n1 | i | i | i | i | nt | nt
CC(=O)c1ccc(OCCCCN2CCN(C)CC2)cc1 | i | 52.0 | i | i | i | i
Cc1sc2nc[nH]c(=S)c2c1-c1ccc(F)cc1 | i | i | i | i | nt | nt
COc1ccccc1/C=N/NC(=O)c1cc(-c2ccc(C)cc2)n[nH]1 | i | i | i | i | nt | nt
S=c1[nH]nc(-c2cccnc2)n1/N=C/C=C/c1ccco1 | i | 71 | i | i | 77 | i | AlphaScreen DR=i
OC(CN1CCCCCC1)Cn1c(-c2ccccc2)c(-c2ccccc2)c2ccc3ccccc3c21 (stereo not given) | i | i | i | i | nt | nt
CCOC(=O)c1c(C)c(C(=O)NCCc2ccccc2OC)c(C)n1C | i | 55.2 | i | i | i | i
CCn1c2ccccc2c2cc(CN3CCN(Cc4ccc(OC)c(Br)c4)CC3)ccc21 | i | 60 | i | i | i | i
N#C/C(=C/c1ccoc1)c1nc(CCN2C(=O)c3ccccc3C2=O)cs1 | i | i | i | i | nt | nt
Nc1ccc(Cl)c(-c2nc3cc(Cl)ccc3o2)c1 | i | i | i | i | nt | nt
COc1ccc(CN2CCN(Cc3ccccc3C)CC2)c(OC)c1 | i | 82.9 | i | i | i | i
CC(=O)C(Sc1nnc(Nc2ccc(Oc3ccccc3)cc2)s1)C(C)=O | i | i | i | i | nt | nt
OC(CNC1CCN(Cc2ccccc2)C1)COCc1ccccc1Cl (stereo not given) | i | 54.8 | i | i | i | i
Cc1nc(C)c(CN2CCC(C(=O)Nc3ccc(Oc4cccnc4)cc3)CC2)nc1C | i | i | i | i | nt | nt
O=[N+]([O-])c1ccccc1/C=C/CN1CCN(Cc2ccc3c(c2)OCO3)CC1 | i | 59 | i | i | i | i
Cc1occc1C(=O)N/N=C/C1CC=CCC1 (stereo not given) | i | 81 | i | i | i | i
O=[N+]([O-])c1ccccc1S(=O)(=O)N1CCN(Cc2ccccn2)CC1 | i | 58 | i | i | i | i
COc1cccc(CN2CCN(C(=O)c3cccc(Cl)c3)CC2)c1OC | i | i | i | i | nt | nt
CCOC(=O)c1c(N)n(C(C)CO)c2nc3ccccc3nc12 (stereo not given) | i | 53 | i | i | i | i
CCCCOCC(O)Cn1c(Cc2ccccc2)nc2ccccc21 (stereo not given) | i | 58 | i | i | i | i
CC(C)c1cccc(OCCOCCNC(C)(C)C)c1 | i | 67 | i | i | i | i
O=C(c1ccccn1)N1CCN(c2ccc(-c3ccccn3)nn2)CC1 | i | 123 | i | i | 112 | 101
CCN1CCN(C(=O)c2sc3ncnc(N4CCN(c5ccccc5OC)CC4)c3c2C)CC1 | i | i | i | i | nt | nt
SMILES | GPR151 activ | MITF inh | TEAD-YAP inh | FBW7 activator | MITF inh conf | AS interf ctr | others
O=C(CSc1ccccc1C(=O)O)Nc1ccnc2ccccc12 | i | i | i | i | nt | nt
O=[N+]([O-])c1ccccc1CN1CCN(C2CCCCCC2)CC1 | i | 75 | i | i | i | i
O=C(Nc1ccccc1-c1ccccc1)C1CCCN1C(=O)Nc1ccccc1 (stereo not given) | i | 79 | i | i | i | i
CCC(CC)CN1CCc2nnc(CNC(=O)C3CCC(=O)N3)n2CC1 (stereo not given) | i | 78 | i | i | i | i
CC(C)(C)c1ccc(COC(=O)c2cccnc2N)cc1 | i | i | i | i | nt | nt
O=[N+]([O-])c1ccc(CN2CCC(N3CCN(CCO)CC3)CC2)cc1 | i | 53.2 | i | i | i | i
CCOC(=O)c1c(NC(=O)c2cc(-c3cc(C)ccc3C)nc3ccccc23)sc2c1CCCC2 | i | i | i | i | nt | nt
COc1cccc(C(NC(=O)N(C(C)C)C(C)C)c2nccn2C)c1OC (stereo not given) | i | i | i | i | nt | nt
Cc1cc(C2C(C#N)=C(N)N(c3ccccc3Cl)C3=C2C(=O)CC(c2ccccc2)C3)c(C)s1 (stereo not given) | i | 57 | i | i | i | i
COc1ccc(C2C(C(C)=O)=C(O)C(=O)N2Cc2ccco2)cc1OC (stereo not given) | i | i | i | i | nt | nt
Cc1ccc(-c2nc3cc(NC(=O)c4cccnc4)ccc3o2)cc1C | i | 63 | i | i | i | i
CCOC(=O)c1c(Nc2ccccc2N)cc(C)nc1C | i | 68 | i | i | i | i
CC(=O)NCC(c1cccs1)S(=O)(=O)c1ccc(C)cc1 (stereo not given) | i | 51 | i | 1.9 | 60 | i | AlphaScreen DR=i
Cc1ccc(CN2CCN(C3CCCC3)CC2)cc1 | i | i | i | i | nt | nt
Fc1ccccc1CN1CCN(CCCc2ccccc2)CC1 | i | 72.8 | i | i | i | i
O=C(Nc1ccc(N2CCOCC2)cc1)c1cccc(Nc2ccncn2)n1 | i | 58 | i | i | 81 | i | AlphaScreen DR=i
CCC(C)OC(=O)C1=C(C)NC2=C(C(=O)CC(c3ccccc3)C2)C1c1cc(OC)c(OC)cc1Br (stereo not given) | i | 63 | i | i | i | i
COc1cc(CN2CCN(Cc3ccc4c(c3)OCO4)CC2)c([N+](=O)[O-])cc1OC | i | 69 | i | i | i | i
O=C1NC(=Nc2ccc(O)cc2)S/C1=C/c1ccccc1 | i | i | i | i | nt | nt
O=C(c1ccc(F)c([N+](=O)[O-])c1)N1CCOCC1 | i | i | i | i | nt | nt
Cc1ccc(-c2nnc3s/c(=C\c4ccco4)c(=O)n23)cc1 | i | 64 | i | i | 75 | i | AlphaScreen DR=i
O=S1(=O)CCN2C(=N1)Sc1ccccc12 | i | i | i | i | nt | nt
Cc1nc(NC(=O)c2ccccc2)sc1-c1csc(Nc2cccc(Cl)c2C)n1 | i | i | i | i | nt | nt
Cc1ccccc1-c1coc2cc(O)ccc2c1=O | i | i | i | i | nt | nt
COc1cc(OC)c(OC)cc1CN1CCN(Cc2ccc(C)cc2)CC1 | i | 63 | i | i | 71 | i | AlphaScreen DR=i
Cc1noc(C(=O)NCc2ccc(Cl)cc2)c1Cl | i | i | i | i | nt | nt
